# Data from PubChem BioAssay (NCATS).
# Results filed as inconclusive are left out. The source made the active and inactive calls. Unless noted, calls come from the whole dose curve; as a rule, active = well fitted curve in the direction sought with a large enough effect; inconclusive = small, poorly fitted or top-dose-only effect, or another doubt; inactive = no such curve, though single readings can be large; an effect the other way counts as inactive or inconclusive.
# Key:
# [1] = Quantitative High-Throughput drug screen in 47 multiple myeloma cell lines against the NCATS MIPE library collection: XG1_PLB cell viability assay (AID 1919866); note: nearly all actives have a fitted effect of over 35% in size; note: potency is the fitted concentration of half-maximal effect
# Summary of the method: (§1)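 Plated at 500 cells per well, myeloma lines received MIPE 4.0 compounds by pin tool. Following 48 h culture at 37 °C, CellTiter-Glo luminescence gave viability relative to DMSO and media-only controls.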
# [2] = Quantitative High-Throughput drug screen in 47 multiple myeloma cell lines against the NCATS MIPE library collection: VP6_DJ cell viability assay (AID 1919867); note: nearly all actives have a fitted effect of over 40% in size; note: potency is the fitted concentration of half-maximal effect
# Summary of the method: as §1
# [3] = Quantitative High-Throughput drug screen in 47 multiple myeloma cell lines against the NCATS MIPE library collection: PCM6_Riken cell viability assay (AID 1919870); note: nearly all actives have a fitted effect of over 30% in size; note: potency is the fitted concentration of half-maximal effect
# Summary of the method: as §1
# [4] = Quantitative High-Throughput drug screen in 47 multiple myeloma cell lines against the NCATS MIPE library collection: OPM2_DSMZ cell viability assay (AID 1919872); note: nearly all actives have a fitted effect of over 30% in size; note: potency is the fitted concentration of half-maximal effect
# Summary of the method: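 Myeloma cells (500 per well) were exposed to MIPE 4.0 compounds by pin transfer and incubated 48 hours at 37C, 5% CO2. Viability was read as ATP by CellTiter-Glo luminescence, normalised to DMSO (100%) and media-only (0%) wells.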
# [5] = Quantitative High-Throughput drug screen in 47 multiple myeloma cell lines against the NCATS MIPE library collection: KMS11_JCRBsus cell viability assay (AID 1919873); note: nearly all actives have a fitted effect of over 50% in size; note: potency is the fitted concentration of half-maximal effect
# Summary of the method: as §1
# [6] = Quantitative High-Throughput drug screen in 47 multiple myeloma cell lines against the NCATS MIPE library collection: KMS28BM_JCRB cell viability assay (AID 1919874); note: nearly all actives have a fitted effect of over 35% in size; note: potency is the fitted concentration of half-maximal effect
# Summary of the method: as §1
# [7] = qHTS drug screen for cell cycle checkpoint inhibitors in PARPi-resistant BRCA-mutant ovarian cancer cell lines. (AID 1963452; calls by dose curve; note: potency is the fitted concentration of half-maximal effect); details: PEO1/OlaR viability, CellTiter-Glo luminescence, 96 h; for Z-AUC: stronger effect = lower value
# Summary of the method: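 PEO1, PEO4 and PEO1/OlaR ovarian cancer cells, 600 per well, exposed 96 h at 37C to a dilution series. Viability read by CellTiter-Glo luminescence, normalized to DMSO and empty wells; activity summarized as Z-AUC.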
# [8] = Quantitative High-Throughput drug screen in 47 multiple myeloma cell lines against the NCATS MIPE library collection: UTMC2_PLB cell viability assay (AID 1919868); details: CellTiter-Glo ATP luminescence, 48 h; viability (% of DMSO control): at 45.8 µM (top of the series) unless noted; note: nearly all actives have a fitted effect of over 55% in size; note: potency is the fitted concentration of half-maximal effect
# Summary of the method: as §1
# [9] = Quantitative High-Throughput drug screen in 47 multiple myeloma cell lines against the NCATS MIPE library collection: PE2_PLB cell viability assay (AID 1919869); note: nearly all actives have a fitted effect of over 35% in size; note: potency is the fitted concentration of half-maximal effect
# Summary of the method: as §1
# [10] = Quantitative High-Throughput drug screen in 47 multiple myeloma cell lines against the NCATS MIPE library collection: RPMI8226_ATCC cell viability assay (AID 1919871); note: nearly all actives have a fitted effect of over 30% in size; note: potency is the fitted concentration of half-maximal effect
# Summary of the method: as §1
# [11] = qHTS for identification of novel therapeutic agents for treatment of microphthalmiaassociated transcription factor (MiT) renal cell carcinoma (RCC) (AID 1963991; calls by dose curve; note: potency is the fitted concentration of half-maximal effect); details: CellTiter-Glo, 48 h; for Potency: active = Z-AUC below -0.8 in all three lines; for z-score: stronger effect = lower value
# Summary of the method: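 Three TFE3-fusion RCC cell lines (UOK109, UOK124, UOK145), 500 cells/well, were exposed to the 1912-compound MIPE 4.0 library for 48 hours at 37 C. Viability was read by CellTiter-Glo luminescence, normalised to DMSO (100%) and empty wells (0%), with 11-concentration curve fits.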
# [12] = qHTS profiling for inhibitors of Plasmodium falciparum proliferation (AID 504749);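 note: 0% = DMSO vehicle and full inhibition = artemisinin control; nearly all actives have a fitted effect of over 60% in size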; details: P. falciparum in erythrocytes, SYBR Green DNA, 72 h, at 28.7 µM (top of the series)
# Summary of the method: (§2)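 Three-day growth assay of blood-stage parasites in erythrocytes (0.3% parasitemia, 2.5% hematocrit) at 37 C, 5% CO2, quantified by SYBR Green DNA staining after overnight detergent lysis.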
# 3D7 = assay: as above; details: P. falciparum in erythrocytes, SYBR Green DNA, 72 h; series mostly up to 28.7 µM
# Summary of the method: as §2
# AA1029 = assay: as above; details: P. falciparum in erythrocytes, SYBR Green DNA, 72 h; series mostly up to 28.7 µM
# Summary of the method: as §2
# AS120 = assay: as above; details: P. falciparum in erythrocytes, SYBR Green DNA, 72 h; series mostly up to 28.7 µM
# Summary of the method: as §2
# ATS189 = assay: as above; details: P. falciparum in erythrocytes, SYBR Green DNA, 72 h; series mostly up to 28.7 µM
# Summary of the method: as §2
# ATS95 = assay: as above; details: P. falciparum in erythrocytes, SYBR Green DNA, 72 h; series mostly up to 28.7 µM
# Summary of the method: as §2
# C2A = assay: as above; details: P. falciparum in erythrocytes, SYBR Green DNA, 72 h; series mostly up to 28.7 µM
# Summary of the method: as §2
# CP185 = assay: as above; details: P. falciparum in erythrocytes, SYBR Green DNA, 72 h; series mostly up to 28.7 µM
# Summary of the method: as §2
# [13] = measured here: PEO1 parental Z-AUC
# [14] = TFE3-RCC UOK109 viability, measured here: UOK109 Z-AUC
# [15] = TFE3-RCC viability, measured here: UOK124 Z-AUC
# [16] = TFE3-RCC viability, measured here: UOK145 Z-AUC
structure (smiles),measurement,setting,value
Cc1cn(-c2cc(NC(=O)c3ccc(C)c(Nc4nccc(-c5cccnc5)n4)c3)cc(C(F)(F)F)c2)cn1,Potency,[1],inactive
same,Potency,[2],inactive
same,Potency,[3],inactive
same,Potency,[4],14800 nM (active)
same,Potency,[5],5260 nM (active)
same,Potency,[6],inactive
same,Z-AUC,[7],0.642 (inactive)
same,Z-AUC,[7]; [13],0.692
same,Z-AUC,[7]; measured here: PEO4 Z-AUC,0.0156
CN1CC[C@@H](c2c(O)cc(O)c3c(=O)cc(-c4ccccc4Cl)oc23)[C@@H](O)C1,Potency,[2],52.6 nM (active)
same,Potency,[8],83.3 nM (active)
same,Potency,[9],66.2 nM (active)
same,Potency,[3],83.3 nM (active)
same,Potency,[10],235 nM (active)
same,Potency,[4],118 nM (active)
same,Potency,[5],66.2 nM (active)
same,Potency,[6],93.5 nM (active)
same,Z-AUC,[7],-0.536 (inactive)
same,Z-AUC,[7]; [13],-1.36
same,Z-AUC,[7]; measured here: PEO4 Z-AUC,-1.16
same,Potency,[11]; TFE3-RCC UOK109 viability,118 nM (active)
same,z-score,[11]; [14],-2.54
same,z-score,[11]; [15],-1.53
same,z-score,[11]; [16],-2.13
Cc1cn2cc(C(=O)N(C)CCO)cc(N[C@@H]3CCOc4cccc(C)c43)c2n1,Potency,[1],inactive
same,Potency,[8],inactive
same,Potency,[10],inactive
same,Potency,[5],inactive
same,Potency,[6],inactive
same,Z-AUC,[7],1.4 (inactive)
same,Z-AUC,[7]; [13],1.4
same,Z-AUC,[7]; measured here: PEO4 Z-AUC,1.61
COc1ccc2c(OCc3nnc4ccc(-c5ccccc5)nn34)ccnc2c1,Potency,[1],inactive
same,Potency,[3],inactive
same,Potency,[10],inactive
same,Potency,[4],inactive
same,Potency,[5],inactive
same,Potency,[6],inactive
CC(C)Nc1cc(C(F)(F)F)cc2nc(NC(=O)c3cccnc3)nn12,Potency,[1],inactive
same,Potency,[3],inactive
same,Potency,[10],inactive
same,Potency,[5],inactive
same,Potency,[6],inactive
same,Z-AUC,[7],0.923 (inactive)
same,Z-AUC,[7]; [13],0.905
same,Z-AUC,[7]; measured here: PEO4 Z-AUC,1.12
CCCCCCCCCC(=O)N[C@@H](Cc1c[nH]c2ccccc12)C(=O)N[C@H](CC(N)=O)C(=O)N[C@@H](CC(=O)O)C(=O)N[C@@H]1C(=O)NCC(=O)N[C@@H](CCCN)C(=O)N[C@@H](CC(=O)O)C(=O)N[C@H](C)C(=O)N[C@@H](CC(=O)O)C(=O)NCC(=O)N[C@H](CO)C(=O)N[C@@H]([C@@H](C)CC(=O)O)C(=O)N[C@@H](CC(=O)c2ccccc2N)C(=O)O[C@@H]1C,Potency,[1],inactive
same,Potency,[9],inactive
same,Potency,[3],inactive
same,Potency,[10],inactive
same,Potency,[4],inactive
same,Potency,[5],inactive
same,Potency,[6],inactive
CN[C@H]1CCc2cc(OC)c(OC)c(OC)c2-c2ccc(OC)c(=O)cc21,Potency,[1],inactive
same,Potency,[8],9.3 nM (active)
same,Potency,[10],8.3 nM (active)
same,Potency,[4],1.7 nM (active)
same,Potency,[5],1.3 nM (active)
same,Potency,[6],3.3 nM (active)
same,Potency,[7],174 nM (active)
same,Z-AUC,[7]; [13],-1.41
same,Z-AUC,[7]; measured here: PEO4 Z-AUC,-1.47
same,Potency,[11]; TFE3-RCC UOK109 viability,3.72 nM (active)
same,z-score,[11]; [14],-2.54
same,z-score,[11]; [15],-2.9
same,z-score,[11]; [16],-0.848
Cc1cccc(C=NNc2cc(N3CCOCC3)nc(OCCc3ccccn3)n2)c1,Potency,[1],23500 nM (active)
same,Potency,[9],18700 nM (active)
same,Potency,[10],18700 nM (active)
same,Potency,[4],6620 nM (active)
same,Potency,[5],2640 nM (active)
same,Potency,[11]; TFE3-RCC UOK109 viability,118 nM (active)
same,z-score,[11]; [14],-0.897
same,z-score,[11]; [15],-1.42
same,z-score,[11]; [16],-0.962
O=C(C=Cc1c(C(=O)O)[nH]c2cc(Cl)cc(Cl)c12)Nc1ccccc1,Potency,[1],inactive
same,Potency,[2],inactive
same,Potency,[3],inactive
same,Potency,[4],inactive
same,Potency,[5],inactive
same,Potency,[6],inactive
same,z-score,[11]; [14],0.0645
same,z-score,[11]; [15],0.537
same,z-score,[11]; [16],0.334
COc1cccc(-c2ccc(NC(=O)C3=C(C(=O)O)CCC3)c(F)c2)c1,Potency,[1],4180 nM (active)
same,Potency,[3],3320 nM (active)
same,Potency,[10],13200 nM (active)
same,Potency,[5],14800 nM (active)
same,Potency,[6],18700 nM (active)
same,Z-AUC,[7],0.233 (inactive)
same,Z-AUC,[7]; [13],0.433
same,Z-AUC,[7]; measured here: PEO4 Z-AUC,0.985
Cc1cn2c(-c3cn[nH]c3)cnc2c(Nc2ccc(C(=O)N3CCNCC3)cc2F)n1,Potency,[1],3720 nM (active)
same,Potency,[2],8330 nM (active)
same,Potency,[3],18700 nM (active)
same,Potency,[4],23500 nM (active)
same,Potency,[5],8330 nM (active)
same,Potency,[6],8330 nM (active)
CCCNC(=O)Nc1ccc(Oc2ncnc3cc(OC)c(OC)cc23)cc1Cl,Potency,[1],inactive
same,Potency,[8],inactive
same,Potency,[9],inactive
same,Potency,[3],inactive
same,Potency,[10],935 nM (active)
same,Potency,[4],inactive
same,z-score,[11]; [14],0.0793
same,z-score,[11]; [15],-1.33
same,z-score,[11]; [16],-0.496
O=C(NCCS(=O)(=O)c1ccc(C(F)(F)F)cn1)c1ccc(Cl)cc1,Potency,[1],inactive
same,Potency,[8],inactive
same,Potency,[9],inactive
same,Potency,[3],inactive
same,Potency,[4],inactive
same,Potency,[5],inactive
same,Potency,[6],inactive
same,Z-AUC,[7],0.591 (inactive)
same,Z-AUC,[7]; [13],0.415
same,Z-AUC,[7]; measured here: PEO4 Z-AUC,0.479
same,z-score,[11]; [14],-0.45
same,z-score,[11]; [15],0.348
same,z-score,[11]; [16],0.45
C[C@]12CC[C@H](O)CC1=CCC1C2CC[C@]2(C)C(n3cnc4ccccc43)=CCC12 (stereo partly drawn),Potency,[1],inactive
same,Potency,[9],inactive
same,Potency,[3],inactive
same,Potency,[5],inactive
same,Potency,[6],inactive
same,Z-AUC,[7],0.586 (inactive)
same,Z-AUC,[7]; [13],1.13
same,Z-AUC,[7]; measured here: PEO4 Z-AUC,0.642
same,z-score,[11]; [14],0.298
same,z-score,[11]; [15],0.603
same,z-score,[11]; [16],-0.0216
COc1c(N2C[C@@H]3CCCN[C@H]3C2)c(F)cc2c(=O)c(C(=O)O)cn(C3CC3)c12,Potency,[1],inactive
same,Potency,[9],inactive
same,Potency,[3],inactive
same,Potency,[10],inactive
same,Potency,[4],6620 nM (active)
same,Potency,[5],inactive
same,Potency,[6],inactive
same,Z-AUC,[7],0.687 (inactive)
same,Z-AUC,[7]; [13],0.58
same,Z-AUC,[7]; measured here: PEO4 Z-AUC,1.15
same,z-score,[11]; [14],0.422
same,z-score,[11]; [15],1.3
same,z-score,[11]; [16],1.53
same,"activity, negative = inhibition",[12]; parasite line A,-20.4% (inactive)
same,"activity, negative = inhibition",[12]; parasite line B,-3.01% (inactive)
same,Potency,3D7,inactive
same,Potency,AA1029,inactive
same,Potency,AS120,inactive
same,Potency,ATS189,inactive
same,Potency,ATS95,inactive
same,Potency,C2A,inactive
same,Potency,CP185,inactive
